Test results published in the supplement of paper PMC10849652.
About 7,900 targets were measured; listed, in parts, are those with a hit and a random draw of the rest. About 0.6% of all pairs of compound and target were hits.

Key:
Assay in all cases: log2 fold change, soluble protein after heating vs DMSO (PISA); higher = thermal stabilisation; K562 cells, 10 uM, 30 min; active = over 0.2 and 3.5 SD of the protein, either way, in both replicates (recomputed)
bafetinib = compound: Cc1ccc(NC(=O)c2ccc(CN3CC[C@H](N(C)C)C3)c(C(F)(F)F)c2)cc1Nc1nccc(-c2cncnc2)n1 [bafetinib]
Outline: (§1)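 Soluble protein was defined as the supernatant after 21,000xg for 90 min. It came from K562 cells at 2×10^6 cells/mL given 10 μM compound for 30 min, heated in aliquots for 3 min across 48°C-58°C, pooled, and extracted in PBS with 0.5% NP-40 at 4°C, and was quantified by TMTpro 16plex LC-MS/MS with equalised channel sums. Thermal stability against control samples, from duplicates, is reported as log2 fold change.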

[1] = compound: Cc1cccc(CC(=O)N2CCc3c2ccc(-c2cn(C)c4ncnc(N)c24)c3F)n1
Outline: as §1

nilotinib = compound: Cc1cn(-c2cc(NC(=O)c3ccc(C)c(Nc4nccc(-c5cccnc5)n4)c3)cc(C(F)(F)F)c2)cn1 [nilotinib]
Outline: as §1

[2] = compound: Cc1nc(Nc2n[nH]c3c2CN(C(=O)N[C@H](CN(C)C)c2ccccc2)C3(C)C)c2sccc2n1
Outline: as §1

[3] = compound: Cc1ncc(-c2ccnc(Nc3ccc(S(C)(=O)=O)cc3)n2)n1C(C)C
Outline: as §1

[4] = compound: Cn1cc(-c2ccc3c(c2)CCN3C(=O)Cc2cccc(C(F)(F)F)c2)c2c(N)ncnc21
Outline: as §1

[5] = compound: Cn1cc(-c2ccc3nnc(C(F)(F)c4ccc5ncccc5c4)n3n2)cn1
Outline: as §1

tipifarnib = compound: Cn1cncc1[C@@](N)(c1ccc(Cl)cc1)c1ccc2c(c1)c(-c1cccc(Cl)c1)cc(=O)n2C [tipifarnib]
Outline: as §1

mubritinib = compound: FC(F)(F)c1ccc(/C=C/c2nc(COc3ccc(CCCCn4ccnn4)cc3)co2)cc1 [mubritinib]
Outline: as §1

dasatinib = compound: Cc1nc(Nc2ncc(C(=O)Nc3c(C)cccc3Cl)s2)cc(N2CCN(CCO)CC2)n1 [dasatinib]
Outline: as §1

Measured: log2 fold change

FAM118B (UniProt Q9BPY3)
inactive: bafetinib -0.083 | [1] 0.028 | nilotinib -0.114 | [2] -0.106 | [3] 0.022 | [4] 0.014 | [5] 0.02 | tipifarnib -0.083 | mubritinib 0.015

EXTL2 (UniProt Q9UBQ6)
inactive: bafetinib -0.041 | [1] 0.021 | nilotinib -0.02 | [2] 0.006 | dasatinib -0.008 | [3] -0.059 | [4] -0.039 | [5] -0.064 | tipifarnib 0.014 | mubritinib 0.029

DHCR24 (UniProt Q15392)
inactive: [1] -0.001 | nilotinib -0.03 | [2] 0.025 | dasatinib 0.127 | [3] 0.577 | [4] 0.292 | [5] 0.043 | tipifarnib -0.006 | mubritinib 0.47
active: bafetinib 1.39

EFCAB14 (UniProt O75071)
inactive: bafetinib -0.008 | [1] -0.056 | nilotinib 0.084 | [2] 0.011 | dasatinib 0.075 | [3] 0.003 | [4] -0.123 | [5] -0.048 | tipifarnib -0.062 | mubritinib 0.081

EXOSC10 (UniProt Q01780)
inactive: [1] 0 | dasatinib 0.017 | [4] 0.152 | [5] 0.251 | tipifarnib 0.195 | mubritinib 0.046
active: bafetinib -0.63

DENND10 (UniProt Q8TCE6)
inactive: bafetinib 0.033 | nilotinib -0.266 | [2] -0.032 | dasatinib -0.129 | [3] -0.353 | [4] -0.131 | [5] -0.064 | tipifarnib 0.034 | mubritinib 0.077

DPYSL2 (UniProt Q16555)
inactive: bafetinib -0.114 | [1] 0.081 | nilotinib 0.046 | [2] -0.063 | dasatinib 0 | [3] 0.079 | [4] 0.042 | tipifarnib 0.015 | mubritinib -0.048

ELOC (UniProt Q15369)
inactive: bafetinib 0.003 | [1] 0.014 | nilotinib -0.028 | [2] 0.013 | dasatinib 0.032 | [3] -0.003 | [4] 0.116 | [5] 0.049 | tipifarnib -0.027 | mubritinib 0.005

DOCK8 (UniProt Q8NF50)
Sequence of UniProt Q8NF50 (Q8NF50 whole entry, looked up): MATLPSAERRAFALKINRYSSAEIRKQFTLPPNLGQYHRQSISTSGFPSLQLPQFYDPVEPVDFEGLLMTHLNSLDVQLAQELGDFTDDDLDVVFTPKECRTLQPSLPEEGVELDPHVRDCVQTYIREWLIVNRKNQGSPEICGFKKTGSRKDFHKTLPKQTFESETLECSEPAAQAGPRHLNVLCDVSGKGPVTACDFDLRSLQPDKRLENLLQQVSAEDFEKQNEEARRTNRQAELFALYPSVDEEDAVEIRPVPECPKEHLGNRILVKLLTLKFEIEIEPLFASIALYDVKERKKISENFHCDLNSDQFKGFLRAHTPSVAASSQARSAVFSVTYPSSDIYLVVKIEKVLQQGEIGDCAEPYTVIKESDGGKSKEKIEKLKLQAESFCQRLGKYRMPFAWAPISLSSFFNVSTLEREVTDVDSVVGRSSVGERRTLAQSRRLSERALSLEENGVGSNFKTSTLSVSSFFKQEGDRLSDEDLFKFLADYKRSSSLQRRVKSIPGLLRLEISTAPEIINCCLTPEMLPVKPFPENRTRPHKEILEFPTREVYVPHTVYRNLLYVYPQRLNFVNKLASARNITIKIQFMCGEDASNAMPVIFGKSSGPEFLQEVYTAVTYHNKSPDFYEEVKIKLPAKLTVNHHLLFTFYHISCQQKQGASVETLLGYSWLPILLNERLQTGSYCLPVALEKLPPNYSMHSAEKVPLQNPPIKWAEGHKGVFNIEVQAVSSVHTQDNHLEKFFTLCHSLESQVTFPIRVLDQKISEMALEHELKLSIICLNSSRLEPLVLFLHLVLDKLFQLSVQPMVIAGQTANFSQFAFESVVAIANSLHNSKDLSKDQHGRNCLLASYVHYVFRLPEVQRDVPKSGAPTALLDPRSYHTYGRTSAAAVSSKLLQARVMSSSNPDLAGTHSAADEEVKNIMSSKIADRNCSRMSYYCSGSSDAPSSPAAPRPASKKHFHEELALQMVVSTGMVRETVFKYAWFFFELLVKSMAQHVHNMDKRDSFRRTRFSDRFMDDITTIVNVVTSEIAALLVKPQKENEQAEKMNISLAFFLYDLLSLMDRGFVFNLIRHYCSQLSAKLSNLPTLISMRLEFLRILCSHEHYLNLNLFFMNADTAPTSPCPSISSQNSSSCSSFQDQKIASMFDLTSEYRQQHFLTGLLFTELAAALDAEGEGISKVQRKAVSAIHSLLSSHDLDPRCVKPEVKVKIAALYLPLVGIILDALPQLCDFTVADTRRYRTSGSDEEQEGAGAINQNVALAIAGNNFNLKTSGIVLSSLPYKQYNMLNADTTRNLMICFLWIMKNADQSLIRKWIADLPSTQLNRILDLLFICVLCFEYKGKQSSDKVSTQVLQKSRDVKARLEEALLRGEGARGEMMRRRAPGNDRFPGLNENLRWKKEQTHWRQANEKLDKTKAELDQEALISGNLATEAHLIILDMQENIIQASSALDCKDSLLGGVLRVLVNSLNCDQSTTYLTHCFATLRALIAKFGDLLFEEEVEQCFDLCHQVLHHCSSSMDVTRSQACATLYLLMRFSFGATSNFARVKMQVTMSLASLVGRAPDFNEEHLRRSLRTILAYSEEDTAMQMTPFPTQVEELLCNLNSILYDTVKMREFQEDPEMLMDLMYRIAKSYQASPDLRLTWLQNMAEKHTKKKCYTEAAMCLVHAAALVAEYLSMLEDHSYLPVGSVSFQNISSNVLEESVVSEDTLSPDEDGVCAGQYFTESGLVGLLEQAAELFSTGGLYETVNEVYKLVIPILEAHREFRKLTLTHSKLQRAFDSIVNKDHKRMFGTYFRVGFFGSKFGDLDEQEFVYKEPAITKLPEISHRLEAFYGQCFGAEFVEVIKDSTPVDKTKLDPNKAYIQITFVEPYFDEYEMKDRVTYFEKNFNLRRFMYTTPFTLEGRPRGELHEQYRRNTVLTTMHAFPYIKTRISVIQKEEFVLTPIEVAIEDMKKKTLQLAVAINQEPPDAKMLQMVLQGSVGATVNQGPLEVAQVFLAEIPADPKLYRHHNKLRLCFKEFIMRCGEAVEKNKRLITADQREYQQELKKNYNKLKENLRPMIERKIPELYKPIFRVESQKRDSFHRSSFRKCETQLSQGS
inactive: bafetinib -0.076 | [1] -0.055 | nilotinib 0.069 | [2] -0.057 | dasatinib 0.052 | [3] -0.126 | [4] -0.14 | [5] -0.067 | mubritinib 0.021

DNAH10 (UniProt Q8IVF4)
inactive: bafetinib 0.062 | [1] -0.052 | nilotinib -0.092 | [2] 0.037 | dasatinib 0.093 | [3] 0.043 | [4] 0.102 | mubritinib 0.154

CYP24A1 (UniProt Q07973)
Sequence of UniProt Q07973 (Q07973 whole entry, looked up): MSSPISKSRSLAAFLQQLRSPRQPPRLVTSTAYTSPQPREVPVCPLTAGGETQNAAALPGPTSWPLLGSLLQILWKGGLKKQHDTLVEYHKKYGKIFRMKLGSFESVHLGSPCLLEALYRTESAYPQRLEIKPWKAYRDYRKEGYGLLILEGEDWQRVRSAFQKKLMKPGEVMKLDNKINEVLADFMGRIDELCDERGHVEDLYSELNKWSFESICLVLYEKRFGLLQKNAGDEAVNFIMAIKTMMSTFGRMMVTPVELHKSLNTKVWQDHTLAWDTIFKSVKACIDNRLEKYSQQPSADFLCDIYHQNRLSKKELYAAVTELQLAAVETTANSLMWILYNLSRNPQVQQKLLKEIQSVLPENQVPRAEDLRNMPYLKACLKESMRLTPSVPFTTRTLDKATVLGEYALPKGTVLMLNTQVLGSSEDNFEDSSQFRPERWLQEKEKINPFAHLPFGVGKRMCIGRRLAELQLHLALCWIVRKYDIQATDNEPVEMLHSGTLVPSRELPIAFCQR
inactive: bafetinib 0.373 | [1] -0.049 | nilotinib 0.01 | [2] 0.167 | dasatinib 0.184 | [3] -0.105 | [5] -0.057 | tipifarnib 0.101 | mubritinib -0.074

DERPC (UniProt P0CG12)
Sequence of UniProt P0CG12 (P0CG12 whole entry, looked up): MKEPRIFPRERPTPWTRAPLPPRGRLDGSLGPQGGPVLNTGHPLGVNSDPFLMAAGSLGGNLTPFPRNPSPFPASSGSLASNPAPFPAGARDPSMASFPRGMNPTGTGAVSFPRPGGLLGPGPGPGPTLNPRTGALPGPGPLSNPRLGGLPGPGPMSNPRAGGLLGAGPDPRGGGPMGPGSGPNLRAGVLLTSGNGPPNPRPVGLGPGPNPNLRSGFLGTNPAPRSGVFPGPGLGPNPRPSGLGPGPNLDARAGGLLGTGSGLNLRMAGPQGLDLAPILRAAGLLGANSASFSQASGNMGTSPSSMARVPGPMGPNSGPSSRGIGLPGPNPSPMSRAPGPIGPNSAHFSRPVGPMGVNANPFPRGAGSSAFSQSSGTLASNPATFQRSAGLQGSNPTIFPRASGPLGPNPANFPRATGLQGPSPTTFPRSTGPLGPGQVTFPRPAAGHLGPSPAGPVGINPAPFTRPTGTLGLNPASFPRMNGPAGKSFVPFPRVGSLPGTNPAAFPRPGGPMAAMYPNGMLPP
inactive: bafetinib -0.06 | [1] -0.193 | nilotinib 0.044 | [2] -0.04 | dasatinib 0.227 | [3] -0.126 | [5] 0.245 | mubritinib 0.049

FAM160B1 (UniProt Q5W0V3)
inactive: bafetinib -0.018 | [1] 0.023 | nilotinib -0.032 | [2] -0.049 | dasatinib -0.082 | [3] -0.014 | [4] -0.053 | [5] -0.039 | tipifarnib 0.115 | mubritinib 0.023

DPP8 (UniProt Q6V1X1)
inactive: bafetinib -0.054 | [1] -0.035 | nilotinib 0.027 | [2] -0.019 | dasatinib 0.014 | [3] -0.001 | [4] 0.048 | [5] 0.054 | tipifarnib 0.065 | mubritinib 0.036

EIF2AK3 (UniProt Q9NZJ5)
active: [4] 0.845
inactive: bafetinib 0.082 | [1] 0.535 | nilotinib -0.201 | [2] -0.072 | dasatinib -0.017 | [3] -0.067 | tipifarnib -0.057 | mubritinib 0.019

CTNNB1 (UniProt P35222)
inactive: bafetinib 0.026 | [1] 0.057 | nilotinib -0.056 | [2] 0.205 | dasatinib -0.149 | [4] -0.004 | [5] -0.021 | tipifarnib -0.115 | mubritinib 0.076
active: [3] 0.858

DFFB (UniProt O76075)
Sequence of UniProt O76075 (O76075 whole entry, looked up): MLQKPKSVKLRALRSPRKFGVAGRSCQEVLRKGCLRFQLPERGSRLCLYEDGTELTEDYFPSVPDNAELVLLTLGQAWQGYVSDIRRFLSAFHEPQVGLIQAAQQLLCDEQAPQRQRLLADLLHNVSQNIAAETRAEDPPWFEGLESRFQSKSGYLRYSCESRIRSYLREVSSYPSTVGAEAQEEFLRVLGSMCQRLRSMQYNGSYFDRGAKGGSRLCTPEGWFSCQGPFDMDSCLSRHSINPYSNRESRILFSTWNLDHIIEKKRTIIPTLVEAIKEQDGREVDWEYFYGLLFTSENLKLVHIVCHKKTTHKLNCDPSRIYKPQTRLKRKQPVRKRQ
inactive: bafetinib 0.042 | [1] -0.032 | nilotinib -0.047 | [2] -0.156 | dasatinib -0.057 | [3] 0.056 | [4] -0.053 | [5] 0.002 | tipifarnib -0.072 | mubritinib 0.019

EIF3J (UniProt O75822)
active: [1] 0.266
inactive: bafetinib -0.067 | nilotinib 0.001 | [2] -0.019 | dasatinib -0.018 | [3] 0.008 | [4] 0.022 | [5] -0.014 | tipifarnib -0.013 | mubritinib 0.033

EXOC8 (UniProt Q8IYI6)
Sequence of UniProt Q8IYI6 (Q8IYI6 whole entry, looked up): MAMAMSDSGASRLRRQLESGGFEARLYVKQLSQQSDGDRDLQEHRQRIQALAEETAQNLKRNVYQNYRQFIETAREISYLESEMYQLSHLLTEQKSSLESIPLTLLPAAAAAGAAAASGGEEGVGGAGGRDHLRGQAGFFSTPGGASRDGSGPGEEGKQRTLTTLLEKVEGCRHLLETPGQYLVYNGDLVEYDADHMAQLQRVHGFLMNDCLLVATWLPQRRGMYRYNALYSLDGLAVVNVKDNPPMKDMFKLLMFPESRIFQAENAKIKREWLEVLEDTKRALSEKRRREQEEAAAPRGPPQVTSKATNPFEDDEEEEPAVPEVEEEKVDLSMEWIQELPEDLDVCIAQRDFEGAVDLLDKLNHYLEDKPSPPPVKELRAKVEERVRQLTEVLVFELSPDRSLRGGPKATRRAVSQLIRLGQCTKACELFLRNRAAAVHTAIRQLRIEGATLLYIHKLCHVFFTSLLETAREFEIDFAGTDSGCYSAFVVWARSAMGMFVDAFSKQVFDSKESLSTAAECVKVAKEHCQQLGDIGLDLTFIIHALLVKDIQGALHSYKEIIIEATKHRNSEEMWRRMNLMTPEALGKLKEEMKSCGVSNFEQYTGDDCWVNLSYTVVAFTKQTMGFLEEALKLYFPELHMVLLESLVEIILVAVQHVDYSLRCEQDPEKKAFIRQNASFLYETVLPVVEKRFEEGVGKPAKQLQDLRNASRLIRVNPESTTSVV
inactive: bafetinib -0.081 | [1] 0.071 | nilotinib -0.054 | [2] -0.137 | dasatinib -0.1 | [3] -0.012 | [4] -0.015 | [5] 0.028 | tipifarnib -0.038 | mubritinib 0.039

FAM160A2 isoform 2 (UniProt Q8N612)
inactive: bafetinib -0.208 | [1] -0.145 | nilotinib -0.085 | [2] 0.192 | dasatinib -0.186 | [3] -0.101 | [4] -0.083 | [5] 0.046 | mubritinib 0.093

CTSA (UniProt P10619)
inactive: [1] -0.04 | nilotinib 0.052 | [2] 0.015 | dasatinib 0.112 | [3] -0.001 | [4] 0.019 | [5] 0.005 | tipifarnib 0.16 | mubritinib 0.007
active: bafetinib -0.595

DCAF16 (UniProt Q9NXF7)
Sequence of UniProt Q9NXF7 (Q9NXF7 whole entry, looked up): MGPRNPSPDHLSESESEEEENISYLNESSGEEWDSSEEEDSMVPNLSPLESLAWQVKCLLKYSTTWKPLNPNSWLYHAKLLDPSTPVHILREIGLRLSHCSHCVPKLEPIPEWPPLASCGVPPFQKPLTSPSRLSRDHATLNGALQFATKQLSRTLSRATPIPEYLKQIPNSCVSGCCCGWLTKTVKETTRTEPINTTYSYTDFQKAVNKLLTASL
inactive: bafetinib -0.051 | [1] -0.056 | nilotinib -0.005 | [2] -0.004 | dasatinib -0.179 | [3] 0.005 | [4] -0.031 | [5] 0.091 | tipifarnib -0.155 | mubritinib -0.085

FADS3 (UniProt Q9Y5Q0)
inactive: bafetinib -0.11 | [1] 0.044 | nilotinib 0.108 | [2] -0.012 | dasatinib -0.109 | [3] -0.013 | [4] 0.034 | [5] -0.037 | tipifarnib -0.033 | mubritinib 0.059

EIF2AK1 (UniProt Q9BQI3)
Sequence of UniProt Q9BQI3 (Q9BQI3 whole entry, looked up): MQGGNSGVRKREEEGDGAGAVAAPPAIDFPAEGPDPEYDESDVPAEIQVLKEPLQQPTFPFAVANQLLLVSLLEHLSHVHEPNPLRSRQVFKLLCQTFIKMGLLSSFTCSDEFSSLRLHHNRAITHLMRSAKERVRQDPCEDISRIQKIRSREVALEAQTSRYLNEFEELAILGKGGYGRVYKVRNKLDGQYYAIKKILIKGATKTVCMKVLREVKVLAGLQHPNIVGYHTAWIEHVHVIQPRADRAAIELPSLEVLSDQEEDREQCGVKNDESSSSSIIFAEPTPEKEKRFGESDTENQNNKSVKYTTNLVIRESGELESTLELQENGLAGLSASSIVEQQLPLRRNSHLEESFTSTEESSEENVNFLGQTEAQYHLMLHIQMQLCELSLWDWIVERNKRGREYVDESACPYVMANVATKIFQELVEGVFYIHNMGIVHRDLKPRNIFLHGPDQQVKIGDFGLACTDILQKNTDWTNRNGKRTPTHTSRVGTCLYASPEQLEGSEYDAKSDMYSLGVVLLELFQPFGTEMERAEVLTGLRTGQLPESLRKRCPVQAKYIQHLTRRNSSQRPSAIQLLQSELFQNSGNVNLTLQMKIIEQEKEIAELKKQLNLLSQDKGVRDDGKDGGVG
inactive: bafetinib -0.162 | [1] 0.171 | dasatinib -0.068 | [4] 0.19 | [5] 0 | tipifarnib -0.035 | mubritinib -0.025

DEGS1 (UniProt O15121)
inactive: bafetinib -0.032 | [1] -0.029 | nilotinib 0.04 | [2] -0.021 | dasatinib -0.1 | [3] -0.031 | [4] -0.07 | tipifarnib -0.026 | mubritinib 0.087

CTSZ (UniProt Q9UBR2)
inactive: [1] -0.027 | nilotinib 0.028 | [2] -0.146 | dasatinib 0.054 | [3] -0.022 | [4] 0.058 | [5] 0.022 | tipifarnib 0.052 | mubritinib 0.033
active: bafetinib -1.01

DIP2A (UniProt Q14689)
inactive: bafetinib -0.005 | [1] -0.019 | nilotinib 0.005 | [2] -0.07 | dasatinib -0.04 | [3] 0.01 | [4] 0.043 | [5] -0.053 | tipifarnib 0.02 | mubritinib 0.002

DHX16 (UniProt O60231)
inactive: bafetinib 0.001 | [1] 0.044 | nilotinib -0.031 | [2] 0.019 | dasatinib -0.095 | [3] -0.006 | [4] 0.059 | [5] 0.002 | tipifarnib -0.04 | mubritinib 0.147

ERLIN2 (UniProt O94905)
inactive: bafetinib 0.039 | [1] 0.032 | nilotinib -0.107 | [2] 0.012 | dasatinib -0.023 | [3] 0.023 | [4] -0.104 | [5] 0 | tipifarnib 0.024 | mubritinib -0.049
